Screening results from PubChem BioAssay.
The list is not random: actives were taken first. Their share in the collection is about 28%.
Plk1 PBD FP = Plk1 polo box domain binding inhibitors, primary screen, biochemical, fluorescence polarization; Plk1 PBD phosphopeptide binding; inhibition, %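 (tested at about 20 µM)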; Serine/threonine-protein kinase PLK1 (Homo sapiens), P53350; AID 693, 2007; 0.13% of 97,000 active; in the data active means inhibition above about 34%, passing the limit was not always enough
PLK1 kinase inh = human PLK1 kinase inhibitors, primary screen, biochemical, TR-FRET | recombinant PLK1 kinase, TR-FRET peptide phosphorylation | 0.53% of 97,000 active | inhibition, % at 10 µM;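 active means inhibition of 50% or more in the single-concentration screen; inactive means inhibition below 50%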
CYP2C19 inhib = blockers of cytochrome P450 2C19 activity – biochemical, luminescence, ADME assay, primary screen; P33261; inhibition, % at 5 µM; AID 778, 2007; 21% of 96,000 active; CYP2C19 Supersomes, luciferin-H EGE luminescence, 30 min;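 active means CYP2C19 inhibition above a set limit at 5 µM in the primary screen, cut at about 50% in these data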
CYP2C9 inh = blockers of cytochrome P450 2C9 activity – biochemical, luminescence, ADME assay, primary screen; 20% of 96,000 active; inhibition, % at 5 µM; P11712; CYP2C9 Supersomes, luciferin-H conversion;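 active means blocking of liver enzyme CYP2C9 beyond about 50% at 5 µM, limit read from the data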
Target sequence (P11712 whole entry, looked up): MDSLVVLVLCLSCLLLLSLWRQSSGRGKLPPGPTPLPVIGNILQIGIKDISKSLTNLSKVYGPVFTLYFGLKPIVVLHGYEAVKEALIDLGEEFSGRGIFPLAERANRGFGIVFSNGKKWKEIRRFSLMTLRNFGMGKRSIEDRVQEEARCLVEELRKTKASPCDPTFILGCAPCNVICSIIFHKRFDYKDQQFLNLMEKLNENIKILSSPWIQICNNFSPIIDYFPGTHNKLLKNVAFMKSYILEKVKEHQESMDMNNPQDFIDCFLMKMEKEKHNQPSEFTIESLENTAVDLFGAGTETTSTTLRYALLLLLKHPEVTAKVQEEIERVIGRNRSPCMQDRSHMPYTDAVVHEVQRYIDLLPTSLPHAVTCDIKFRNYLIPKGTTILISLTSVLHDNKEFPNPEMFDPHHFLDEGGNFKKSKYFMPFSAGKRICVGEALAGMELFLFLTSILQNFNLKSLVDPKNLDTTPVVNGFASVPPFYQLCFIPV
CYP2C19 activ = human CYP2C19 activators, primary screen, biochemical, luminescence; Cytochrome P450 2C19 (Homo sapiens), P33261; recombinant CYP2C19, luciferin-H EGE luminescence; hits give high values; 0 = fully inhibited enzyme, 1 = untreated enzyme; activation factor at 5 µM; 96,000 tested, under 10 active;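 active means activation factor of at least 2 at 5 µM in the primary screen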
CYP2C9 act = human CYP2C9 activators, primary screen, biochemical, luminescence; activation factor at 5 µM; recombinant CYP2C9, luciferin-H conversion; hits give high values; factor 1 = untreated enzyme, 0 = blocked; 1.4% of 96,000 active; Cytochrome P450 2C9 (Homo sapiens), P11712;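 active means activation factor of 2 or more for CYP2C9 at a 5 µM dose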
Of the large screens only hits and unclear results are named; the others gave an inactive call.

COC(=O)c1c[nH]n2c(=O)cc(CCl)nc12	none
CC(NC(=O)Cc1ccc(-c2ccccc2)cc1)c1ccccc1 (stereo not given)	none
COc1ccc(Cl)cc1C(=O)CSc1nnnn1C1CCCCC1	CYP2C19 inhib 69.1
COC(=O)c1cc2ccsc2n1Cc1nc(-c2cccc(Cl)c2)oc1C	CYP2C19 inhib 52, CYP2C9 inh 99
COc1ccc(Nc2ncnc3c2cnn3Cc2ccccc2)cc1OC	CYP2C19 inhib 84.4, CYP2C9 inh 73.0
Cc1cccc2cc(COC(=O)COc3ccccc3)c(=O)[nH]c12	none
O=C(Nc1nc2ccccc2[nH]1)c1ccc(Cl)c(S(=O)(=O)N2CCCC2)c1	none
CCN(CC)CC(=O)NCC1(c2ccccc2)CCOCC1	none
NC(=O)SCC(=O)Nc1ccc(Cl)cc1	CYP2C9 inh 51
Brc1ccc(-c2noc(COc3ccc4c(c3)CCC4)n2)o1	CYP2C9 inh 64.2 (no result: Plk1 PBD FP, PLK1 kinase inh)
O=C(CSc1nnnn1Cc1ccccc1)Nc1ccc2c(c1)OCCO2	CYP2C19 inhib 82, CYP2C9 inh 83
CCCCNS(=O)(=O)c1ccc(OC)c2ncccc12	none
CC(C)(C)c1cc(CNC2CS(=O)(=O)C[C@@H]2O)cc(C(C)(C)C)c1O (stereo not given in full)	none
Cn1c(=O)cc(SCC(=O)Nc2cccnc2)c2ccccc21	CYP2C9 act 2
CCC(Sc1nc2ccccc2c(=O)n1CC1CCCO1)C(=O)NCc1cccnc1 (stereo not given)	CYP2C9 inh 76
CCOC(=O)C1CCN(Cc2nc3ccccc3c(=O)n2-c2ccc(F)cc2)CC1	CYP2C9 inh 68
O=C(CN1C(=O)c2ccccc2S1(=O)=O)NCCC1=CCCCC1	none (no result: CYP2C19 inhib, CYP2C9 inh, CYP2C19 activ, CYP2C9 act)
Oc1ccccc1C1Nc2cccc3cccc(c23)N1	none
COc1ccc(C2C(C(=O)NCc3ccccc3)=C(C)Nc3ncnn32)cc1OC (stereo not given)	none
N[C@@H](Cc1ccccc1)c1nnc(SCc2ccccc2Cl)o1	CYP2C19 inhib 79
CCOC(=O)C(NC(C)=O)(OCc1ccc(F)cc1)C(F)(F)F (stereo not given)	CYP2C19 inhib 55
COc1ccc(NC(=O)c2c(OC)cccc2OC)c(OC)c1	none
COCCCNC(=O)CN(Cc1ccc(Cl)cc1)S(C)(=O)=O	CYP2C19 inhib 58.3
COC(=O)c1ccccc1NS(=O)(=O)c1ccc(F)cc1	none (no result: CYP2C19 inhib, CYP2C9 inh, CYP2C19 activ, CYP2C9 act)
O=C(Nc1ccc2c(c1)OCO2)C1CCCN(S(=O)(=O)c2cccs2)C1 (stereo not given)	CYP2C19 inhib 53, CYP2C9 inh 68
CCc1c(C(=O)Nc2ccncc2)csc1C	CYP2C19 inhib 98, CYP2C9 inh 84
O=C(CC(=O)c1ccccc1O)c1ccc(F)cc1	none
O=C(c1ccncc1)N1CCN(C(=O)c2ccncc2)CC1	none
CCOCC(=O)Nc1nnc(C2CCCCC2)s1	none
Cc1ccc(S(=O)(=O)c2nc(NCc3ccc4c(c3)OCO4)sc2Cl)cc1	none
O=C(O)C1CCCCC1C(=O)NCCc1ccncc1 (stereo not given)	CYP2C9 inh 67
Cc1cccc(NC(=O)c2sc3nc(-c4ccccc4)cn3c2C)n1	CYP2C19 inhib 55, CYP2C9 inh 65
CCOc1ccc(-n2cnnn2)cc1S(=O)(=O)NCc1ccccc1	none
Cc1ccccc1-n1c(SCC(=O)N2CCN(c3ccccc3)CC2)nnc1-c1ccncc1	CYP2C19 inhib 83.8, CYP2C9 inh 75.9 (no result: Plk1 PBD FP, PLK1 kinase inh)
